# Reference: PubChem BioAssay AID1645879 (National Center for Advancing Translational Sciences (NCATS), 2021)
# Inconclusive results are not listed. Unmarked numbers belong to inactive results. The source made the active and inactive calls. Calls come from the whole dose curve; as a rule, active = well fitted inhibition curve with a large enough effect; inconclusive = small, poorly fitted or top-dose-only effect; inactive = no such curve, though single readings can be large or run the other way.
# Assay: Counterscreen qHTS assay for inhibitors of N-terminal methyltransferase 1 (NTMT1): SPKRIA Counterscreen Assay
# Conditions: biochemical qHTS; series mostly up to 99.2 µM; activity change, negative = inhibition: at the top concentration
# Outline: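 SPKRIA MTase-Glo counterscreen: compounds preincubated 15 min, then SPKRIA substrate (1 uM final) 30 min at RT. SAH converted to luminescence; data normalized to positive control, fitted to 4-parameter Hill equation.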
SMILES,"activity change, negative = inhibition [%]",Potency
CC[C@H](c1ccc(O)cc1)[C@@H](CC)c1ccc(O)cc1,-8.78,
C[C@]12CCC3=C4CCC(=O)C=C4CC[C@H]3[C@@H]1CC[C@@]2(O)CC#N,1.22,
Cc1cc(C)nc(NC(=S)N2CCN(c3ccncc3)CC2)c1,4.88,
Cc1c(Cl)cccc1Nc1nn2c(=O)c3ccccc3nc2s1,-8.92,
CN(C)CCC=C1c2ccccc2C=Cc2ccccc21,-5.54,
Cc1nc(C)c(-c2ccc3ncnc(NCc4ncc[nH]4)c3c2)s1,,44.7 µM (active)
Oc1cccc(Nc2nc(-c3ccccc3)nc3ccccc23)c1,,20 µM (active)
COc1ccc2[nH]c(S(=O)Cc3ncc(C)c(OC)c3C)nc2n1 (stereo not given),3.15,
Cc1cc2c(s1)c1cnn(Cc3cccc(F)c3)c(=O)c1n2C,-5.6,
COc1cc(C)c(/C=C/C(C)=C/C=C/C(C)=C/C(=O)O)c(C)c1C,-10.6,
Cc1cc(C)n2c(Nc3c(C)cccc3C)c(-c3ccsc3)nc2n1,-2.07,
COc1cc2ncnc(Nc3cccc(Cl)c3)c2cc1OC,,22.4 µM (active)
NC(=O)C1CCN(c2nc(-c3ccc4c(c3)CCO4)cs2)CC1,-3.4,
CN1CCCN=C1/C=C/c1cccs1,-5.35,
COc1cc(/C=C\c2ccc(O)cc2)cc(OC)c1,-10.9,
Clc1ccc2ncc(-c3cccc(NC4CCNC4)n3)n2c1 (stereo not given),-12,
Cc1ccnc(NC(=S)N2CCNCC2)c1,3.62,
Cc1ccc(-n2ncc3c(NCCO)ncnc32)cc1Cl,,31.6 µM (active)
COc1ccc(Nc2ncnc3sc4c(c23)CCCC4)cc1,,20 µM (active)
CC(=O)Nc1sc2c(c1-c1nc3ccccc3s1)CNC2,-17.4,
